Tcruzi prolif = blocks T. cruzi growth in NIH3T3 culture; T. cruzi beta-gal in NIH3T3, GalScreen luminescence, 90 h; inhibition, % at 8.34 µM; 77,000 compounds, 5.9% hits;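 active means mean inhibition above about 93%, with at least 55% of replicates each passing it, limit read from the data, passing the limit was not always enough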
C diff HTS = C. difficile growth inhibition. 86,000 compounds, 0.25% hits. Clostridium difficile clinical isolate growth, OD600, 24 h; active compounds read low. growth activity, negative = inhibition, % at 16 µg/mL (by protocol). AID 1259249;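 active means mean growth activity at or below -80% and every replicate also at or below -80%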
Pf Dd2 inh = P. falciparum Dd2 growth inhibition. SYBR Green, 72 h; active compounds read low. activity change, % at 10 µM. 94,000 compounds, 2.3% hits; in the data active means activity change below about -80%
Each line names hits and unclear results; the compound was inactive in the other large screens; ! = a repeat was not active. Compounds with a hit are over-represented: about 6.7% of the library has one in this group of screens.

O=C(CCN1CCCCC1)NCC[C@H]1CC[C@H](NC(=O)C2CCCCC2)[C@H](CO)O1	none (no result: Tcruzi prolif)
COc1ccc(CN(C)C[C@H]2OCCCC[C@H](C)Oc3ccc(NC(=O)NC(C)C)cc3C(=O)N([C@H](C)CO)C[C@@H]2C)cc1	none
COc1cccc(CNC(=O)[C@@H]2[C@@H](CO)[C@@H]3Cn4c(cccc4=O)[C@H]2N3C(=O)C2CCC2)c1	none
C[C@@H]1CCCCO[C@H](CN(C)Cc2ccc(C(F)(F)F)cc2)[C@@H](C)CN([C@@H](C)CO)C(=O)c2cc(NC(=O)Nc3cccc4ccccc34)ccc2O1	none
COc1ccc(NC(=O)Nc2ccc3c(c2)C(=O)N([C@H](C)CO)C[C@@H](C)[C@H](CN(C)S(=O)(=O)c2ccc(F)cc2)OCCCC[C@@H](C)O3)cc1	Pf Dd2 inh -82
C[C@@H]1CN([C@H](C)CO)C(=O)c2cccc(NC(=O)NC3CCCCC3)c2O[C@@H]1CN(C)Cc1ccc(C(=O)O)cc1	none
COc1ccccc1NC(=O)N1CC[C@@H]2[C@H]1c1cc(-c3ccc(F)cc3)ccc1N(C)[C@H]2CO	none
C[C@@H]1CN([C@@H](C)CO)C(=O)c2cc(NC(=O)Nc3cccc4ccccc34)ccc2O[C@@H](C)CCCCO[C@@H]1CN(C)CC1CCCCC1	Pf Dd2 inh -87.7
C[C@@H]1CN([C@H](C)CO)C(=O)c2cc(NC(=O)Nc3cccc4ccccc34)ccc2O[C@@H](C)CCCCO[C@@H]1CN(C)S(=O)(=O)c1cn(C)cn1	Pf Dd2 inh -88.1
C[C@@H]1CN([C@@H](C)CO)S(=O)(=O)c2ccc(Br)cc2O[C@@H]1CN(C)S(=O)(=O)c1ccc(F)cc1	none
C[C@H]1CCCCO[C@@H](CN(C)CC2CCCCC2)[C@@H](C)CN([C@@H](C)CO)C(=O)c2cc(NC(=O)Nc3cccc4ccccc34)ccc2O1	Pf Dd2 inh -83
CN1C(=O)c2cc(NC(=O)Cc3cccs3)ccc2OC[C@@H]2O[C@@H](CC(=O)N[C@H]3CCN(Cc4ccccc4)C3)CC[C@H]21	none (no result: Pf Dd2 inh)
C[C@@H](NC(=O)[C@@H]1N[C@@H]2c3ccc(-c4ccncc4)c(=O)n3C[C@@H]2[C@H]1CO)c1ccccc1	none
C[C@@H]1CN([C@@H](C)CO)C(=O)c2cc(NS(=O)(=O)c3ccc(F)cc3)ccc2O[C@@H](C)CCCCO[C@@H]1CN(C)C(=O)Nc1ccc(C(F)(F)F)cc1	Pf Dd2 inh -88 (no result: Tcruzi prolif)
Cc1cccc(S(=O)(=O)N2CC[C@H]3[C@@H](CO)N(C)c4ccc(-c5ccccc5F)cc4[C@H]32)c1	none
COc1ccc(S(=O)(=O)N(C)C[C@@H]2OCCCC[C@@H](C)Oc3ccc(NC(=O)c4ccccc4)cc3C(=O)N([C@H](C)CO)C[C@H]2C)cc1	Pf Dd2 inh -85
O=C(NC[C@H]1[C@H](c2ccccc2)[C@@H](CO)N1Cc1ccccn1)C1CCCC1	none
Fc1cccc(-c2ccc(C3[C@@H]4CN(Cc5cncnc5)C[C@H]3N4)cc2)c1 (stereo partly drawn)	Pf Dd2 inh -86! (no result: Tcruzi prolif)
C[C@H]1CCCCO[C@H](CN(C)S(=O)(=O)c2cn(C)cn2)[C@@H](C)CN([C@@H](C)CO)C(=O)c2cc(NC(=O)c3ccccc3)ccc2O1	none
C[C@@H]1CN([C@@H](C)CO)C(=O)Cc2cc(NS(=O)(=O)c3ccc(Cl)cc3)ccc2O[C@H]1CN(C)S(=O)(=O)c1ccc(Cl)cc1	Pf Dd2 inh -85
CO[C@@H]1CN(C)C(=O)c2ccc(NC(=O)C3CCC3)cc2OC[C@@H](C)N(C(=O)CN(C)C)C[C@@H]1C	none
C[C@H](CO)N1C[C@H](C)[C@@H](CN(C)C(=O)Nc2ccccc2C(F)(F)F)OCc2ccccc2-c2c(n(C)c3ccccc23)C1=O	none (no result: Tcruzi prolif)
CC=Cc1ccc2n(c1=O)C[C@@H]1[C@@H](CO)[C@H](C(=O)NCC3CC3)[C@H]2N1CCC (mixture of isomers)	none
COc1ccc2c3c(n(C)c2c1)[C@@H](CO)NCC31CCN(CC2CCCCC2)CC1	Pf Dd2 inh -82 (no result: Tcruzi prolif)
C[C@@H]1CCCCO[C@H](CN(C)CC2CC2)[C@H](C)CN([C@H](C)CO)C(=O)c2cc(NS(=O)(=O)c3ccc(F)cc3)ccc2O1	none (no result: Tcruzi prolif)
C[C@@H]1CN([C@@H](C)CO)C(=O)c2cccc(NC(=O)C3CCOCC3)c2O[C@H]1CN(C)Cc1ccc(C(F)(F)F)cc1	none
C[C@H](CO)N1C[C@H](C)[C@H](CN(C)S(=O)(=O)c2cccs2)Oc2ccc(NC(=O)NC3CCCCC3)cc2C1=O	none
C[C@@H]1CN([C@H](C)CO)C(=O)Cc2cc(NC(=O)Cc3ccccc3)ccc2O[C@H]1CN(C)C(=O)Nc1ccccc1	none
C[C@@H]1CN([C@H](C)CO)C(=O)CCCn2nncc2CO[C@@H]1CN(C)Cc1ccc2cccnc2c1	none (no result: C diff HTS)
CO[C@H]1CN(C)C(=O)c2cc(NC(=O)Nc3ccc(Cl)c(Cl)c3)ccc2OC[C@@H](C)NC[C@@H]1C	C diff HTS -95.9
C[C@@H]1CN([C@@H](C)CO)C(=O)c2cc(NS(=O)(=O)c3ccc(F)cc3)ccc2O[C@@H]1CN(C)C	none
CCCNC(=O)N1CC2(CN(Cc3ccc(OC)cc3)C2)c2c(n(C)c3cc(OC)ccc23)[C@H]1CO	Pf Dd2 inh -80.5 (no result: Tcruzi prolif)
O=C(C[C@H]1CC[C@@H]2[C@H](COC[C@H](O)CN2C(=O)Nc2ccc(C(F)(F)F)cc2)O1)NCC1CCCCC1	C diff HTS -102! (no result: Tcruzi prolif)
C[C@H](CO)N1C[C@H](C)[C@@H](CN(C)Cc2ccccn2)Oc2ncc(C#CCC3CCCC3)cc2C1=O	none
COc1ccc(S(=O)(=O)Nc2ccc3c(c2)CC(=O)N([C@H](C)CO)C[C@H](C)[C@@H](CN(C)C(=O)Nc2ccc(C(F)(F)F)cc2)O3)cc1	none
N#C[C@H]1[C@@H](c2ccc(C#Cc3ccc(F)cc3)cc2)[C@H](CO)N1C(=O)C1CCCC1	none
C/C=C/c1ccc(C2[C@H]3CNC[C@@H]2N3Cc2cc(F)ccc2F)cc1 (stereo partly drawn)	Pf Dd2 inh -84! (no result: Tcruzi prolif)
C[C@@H](NC(=O)C[C@H]1CC[C@H](NC(=O)c2cccnc2)[C@H](CO)O1)c1ccccc1	none (no result: C diff HTS)
C[C@@H]1CN([C@@H](C)CO)C(=O)Cc2cc(NC(=O)CCCCCC(=O)Nc3ccccc3N)ccc2O[C@H]1CN(C)S(C)(=O)=O	none
COc1ccc(S(=O)(=O)Nc2ccc3c(c2)C(=O)N([C@@H](C)CO)C[C@@H](C)[C@H](CN(C)C(=O)NC2CCCCC2)OCCCC[C@H](C)O3)cc1	none
C[C@H]1CN([C@@H](C)CO)C(=O)c2c(c3ccccc3n2C)-c2ccccc2CO[C@@H]1CN(C)Cc1cccc(O)c1	Pf Dd2 inh -89 (no result: Tcruzi prolif)
COc1ccc(CN(C)C[C@H]2Oc3ccc(NS(=O)(=O)c4ccc(OC)cc4)cc3CC(=O)N([C@H](C)CO)C[C@@H]2C)cc1	none (no result: Tcruzi prolif)
COc1cccc(CN(C)C[C@H]2OCc3ccccc3-c3c(n(C)c4ccccc34)C(=O)N([C@H](C)CO)C[C@H]2C)c1	Pf Dd2 inh -88 (no result: Tcruzi prolif)
COc1ccc(S(=O)(=O)N(C)C[C@H]2OCCCC[C@@H](C)Oc3ccc(NC(=O)C4CCCCC4)cc3C(=O)N([C@@H](C)CO)C[C@H]2C)cc1	none
O=C(C1CCC1)N1[C@H](CO)[C@@H](c2ccccc2)C12CN(CCC(F)(F)F)C2	none (no result: Tcruzi prolif)

Assay outcomes (PubChem BioAssay)
